Only some compounds are listed: those with a hit (about 2.8% of all), similar ones and a draw of the others.
pAkt inh = blocks phosphorylation of Akt | Neuro2A IGF-stimulated pAkt S473 HTRF, 20 min; active compounds read low | activity change, % for hits at 50 µM | actives 0.32% (n = 360,000); in the data active = activity change below about -80%; inconclusive = mostly about -51% to -80%; note: % is set by controls: 0 for no effect and ±100 for the full control effect
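Neuro2A cells (4,500/well, DMEM with 0.5% FBS) were treated with compound at a single 50 µM final concentration, stimulated with 6 nM IGF for 20 min at 37 °C, and lysed. Phospho-Akt Ser473 was read by HTRF as 665/615 ratio ×10^4.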
RGS4 inhibitor = inhibitors of human regulator of G protein signaling 4; Transcreener GDP fluorescence polarization, RGS4-accelerated GTP hydrolysis; Potency, µM (doses to about 114 µM), without a hit: top-dose activity change, negative = inhibition, actives largely listed as inhibitors; actives 0.039% (n = 390,000); AID 504845; active = well fitted inhibition curve with a large enough effect; inconclusive = small, poorly fitted or top-dose-only effect; inactive = no such curve, though single readings can be large or run the other way; note: potency is the fitted concentration of half-maximal effect; % is set by controls: 0 for no effect and ±100 for the full control effect; nearly all actives have a fitted effect of over 75% in size
Target sequence (P49798 whole entry, looked up): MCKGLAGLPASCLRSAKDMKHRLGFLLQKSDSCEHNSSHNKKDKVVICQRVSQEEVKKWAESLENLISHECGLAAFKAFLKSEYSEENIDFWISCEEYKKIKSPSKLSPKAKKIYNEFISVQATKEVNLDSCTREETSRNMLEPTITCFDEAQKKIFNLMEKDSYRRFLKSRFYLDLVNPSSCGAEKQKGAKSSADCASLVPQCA
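MLSMR compounds (23 nl, pin-transferred) preincubated 10 min at room temperature with a 500nM (2x) first reagent, then RGS4 at 900nM (2x) plus Transcreener GDP mix added; fluorescence polarization (620/688 nm) read before and after 90 min at 30 °C.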
D3 antag = blocks the human D3 dopamine receptor | P35462 | D3R cells, DiscoveRx beta-arrestin luminescence, antagonist mode; active compounds read low | max response, negative = inhibition, % | actives 2.5% (n = 360,000) | AID 652054; in the data active = max response below about -50%; inconclusive = no clear call, values can overlap the other calls; note: % is set by controls: 0 for no effect and ±100 for the full control effect
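Cells expressing the human receptor were seeded at 1500 cells/well, incubated overnight at 37 degrees C in 5% CO2, then exposed to library compounds with dopamine controls for 90 minutes at 37 degrees C before luminescent detection.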
LDHA block = LDHA (human) enzyme inhibition; purified LDHA, NADH/diaphorase-resazurin fluorescence; active compounds read low; activity change, % (values are at about 110 or 230 µM); actives 0.15% (n = 480,000); in the data active = activity change below about -30%; inconclusive = mostly about -25% to -30%;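 note: plate controls were DMSO wells for no effect and wells without enzyme for full effect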
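Resorufin fluorescence (ex540/em590), read at 0 and 20 min after diaphorase/resazurin addition, reports the NADH left after a 5 min room-temperature reaction of 2 nM human LDH5 with 0.06 mM NADH and 0.2 mM pyruvate.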
D3 ag = agonists of human D3 dopamine receptor | P35462 | D3R DiscoveRx beta-arrestin cells, luminescence, 90 min | max activation, % | actives 0.58% (n = 410,000) | AID 652048; in the data active = max activation above about 30%; note: 0% is about no effect
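Cells at 1500/well, incubated overnight, then treated with pinned compounds (dopamine as control) for 90 min at 37 degrees C. DiscoveRx reagent added for 30 - 60 minutes at room temperature; luminescence read.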
PI4K2A inh = PI4K2A (human) kinase inhibition; purified PI4K2A, ADP-Glo luminescence, 1 h; active compounds read low; activity change, negative = inhibition, % at 76.9 µM; Q9BTU6; actives 0.13% (n = 420,000); AID 1346378; in the data active = activity change below about -50%; inconclusive = mostly about -30% to -49%;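 note: -100% = wells without enzyme as full effect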
Target sequence (Q9BTU6 whole entry, looked up): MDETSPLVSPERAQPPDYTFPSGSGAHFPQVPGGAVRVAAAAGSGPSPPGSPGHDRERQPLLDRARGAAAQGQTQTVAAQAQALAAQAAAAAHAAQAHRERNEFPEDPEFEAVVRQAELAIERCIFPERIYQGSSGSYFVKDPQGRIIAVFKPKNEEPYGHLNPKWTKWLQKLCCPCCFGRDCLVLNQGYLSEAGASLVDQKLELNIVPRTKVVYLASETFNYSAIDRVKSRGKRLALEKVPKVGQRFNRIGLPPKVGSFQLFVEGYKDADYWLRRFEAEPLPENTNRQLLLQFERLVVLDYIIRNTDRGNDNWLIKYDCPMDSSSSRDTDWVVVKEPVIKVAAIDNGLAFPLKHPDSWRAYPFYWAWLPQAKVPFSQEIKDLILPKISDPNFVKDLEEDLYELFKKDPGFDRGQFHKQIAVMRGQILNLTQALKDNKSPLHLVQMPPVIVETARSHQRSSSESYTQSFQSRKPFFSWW
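In this quantitative HTS, ADP production by PI4K2A was quantified luminescently after 1 h at ambient temperature; 100 microM adenosine served as plate-quality control.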
* marks the source's active call; other numbers are inactive results; i = inactive; ? = inconclusive; / = no result shown; ! = a repeat was not active; [ ] = remark or other dose.

SMILES	pAkt inh	RGS4 inhibitor	D3 antag	LDHA block	D3 ag	PI4K2A inh
Cc1cccnc1N(C(=O)Nc1ccccc1)C1=NCC(C)(C)S1	i	-4.0%	-17.2	-2.9	0.2	1.2
COc1ccc(OCCN2CCC(C(=O)NC(c3ccsc3)c3ccccc3C)CC2)cc1 (configuration not stated)	i	/	-12.2	1.3	-9.8	1.7
COc1ccc(-c2cc(C)no2)cc1S(=O)(=O)Nc1ccccc1	i	3.6%[56.9 µM]	?	-9.7	-7.0	-2.2
COc1ccc(CN(C)CC2CCCN(CCc3ccccc3C)C2)cc1O (configuration not stated)	i	2.2%	14.8	0.0	-16.5	7.8
COc1ccc(CCN(C(=O)c2ccc(F)cc2)C2=CC3CCC(C2)N3C)cc1OC (configuration not stated)	i	-17.4%	-56.0*	4.0	2.2	-0.1
O=C(Nc1cccc(C(F)(F)F)c1)c1cc(-c2cccs2)on1	i	?	-64.8*	-8.3	-67.1	-0.3
COc1ccc(C(O)(CCN2CCCCC2)C2CCCCC2)cc1 (configuration not stated)	i	-37.4%	-52.5*	-5.8	-41.1	-5.9
Oc1c(CN2CCOCC2)cc(-c2ccccc2)cc1CN1CCOCC1	i	-16.7%	-83.2*	0.1	-5.3	2.0
O=[N+]([O-])c1ccc(N2CCN(C(=S)NC3CCCCC3)CC2)cc1	-112.4%*	-6.1%	-7.4	-1.5	-17.4	-1.5
CC(C)CC(=O)OC(C)(C)[C@@H]1Cc2c(ccc3ccc(=O)oc23)O1	i	-7.9%	-27.1	3.2	12.3	-1.9
Cc1onc(-c2c(Cl)cccc2Cl)c1C(=O)NCC1CCCO1 (configuration not stated)	i	18.9%	-104.5*	1.6	9.4	0.3
Cc1ccnc(NC(=O)CN(C)S(=O)(=O)c2cccc3nsnc23)c1	i	8.3%[11.4 µM]	8.9	7.0	3.2	-0.3
O=C(NC(NC(=S)Nc1ccc(Cl)cc1Cl)C(Cl)(Cl)Cl)c1cccc([N+](=O)[O-])c1 (configuration not stated)	i	-49.3%	-57.7*	-5.7	-1.7	1.2
CC(=O)NC(c1ccccc1)c1c(O)ccc2ccccc12 (configuration not stated)	i	3.8%	-7.0	8.1	34.3*	2.1
COc1cc(C(=O)NCC(c2ccco2)N(C)C)cc(OC)c1OC (configuration not stated)	i	9.2%	2.7	-2.4	-7.9	5.3
CCN1CCN(C(=O)c2ccc3c(=O)n(CCC4=CCCCC4)c(=O)[nH]c3c2)CC1	i	35.1%	-53.8*	-0.5	-12.3	3.3
N#C/C(=C/c1ccc(OCC(F)(F)F)cc1)c1ccccn1	/	/	/	6.0	/	/
CCc1ccc(C(C)NC(=O)Cn2nnn(-c3ccccc3)c2=O)cc1 (configuration not stated)	/	/	/	0.1	/	/
Cc1ccc(CN2CCN(Cc3ccccc3C(F)(F)F)CC2)cc1	i	9.3%	-72.4*	-24.5	-28.6	0.1
COc1ccc(C2C(C#N)=C(SCC(=O)Nc3cccc(F)c3)NC3=C2C(=O)CC(C)(C)C3)cc1 (configuration not stated)	/	/	/	-0.3	/	/
CN1CCN(C(c2ccc(Br)cc2)c2cc(Cl)c3cccnc3c2O)CC1 (configuration not stated)	i	?	-76.4*	18.2	-9.1	9.6
Cc1ccc(NC(=O)CSc2n[nH]c(=O)c3cc(-c4ccco4)nn23)c(Br)c1	/	/	/	-6.3	/	/
CC1CN(CCCSc2ccc(Cl)cc2)CC(C)O1 (configuration not stated)	i	1.6%	-71.1*	-16.5	-18.0	1.5
COC(=O)C1=C(C(=O)OC)[C@@H]2N(C)c3ccccc3[C@@]23C[C@@H](CO)N(C(=O)c2cccs2)C3=N1	i	13.8%	-50.6*	2.1	-17.9	3.5
O=C(COc1cccc(Br)c1)Nc1ccc(NC(=O)C2CC2)cc1C(F)(F)F	/	/	/	-4.4	/	/
SMILES	pAkt inh	RGS4 inhibitor	D3 antag	LDHA block	D3 ag	PI4K2A inh
Cc1cc(=O)oc2cc(OCC(=O)NC(Cc3c[nH]c4ccc(O)cc34)C(=O)O)c(Cl)cc12 (configuration not stated)	i	-31.0%	11.8	10.9	30.7*	2.2
CCOC(=O)N1CCC(NCCNC(=O)c2ccc(Cl)cc2)CC1	i	-8.5%	-73.9*	?	-13.8	0.3
O=S1(=O)N=CN(Cc2cccc(Cl)c2)c2cc(C(F)(F)F)ccc21	/	/	/	2.4	/	/
COc1cccc(CN2CCCCC2)c1OC	/	/	/	4.4	/	/
CCN1CCN(CCCOc2ccc(Cl)cc2Br)CC1	i	-12.6%[56.9 µM]	?	?	-10.7	-0.1
O=C(Cc1ccc(Br)cc1)Nc1cc(Cl)ccc1C(=O)O	/	/	/	-3.5	/	/
CC(CC(=O)Nc1ccc(NC(=O)C(C)(C)C)cc1)c1ccccc1 (configuration not stated)	/	/	/	5.0	/	/
CCOc1cc(CNc2ccc(O)cc2)cc(Br)c1OCc1ccccc1F	i	?	0.1	20.8	5.2	?
CCOc1ccc(OCCC(=O)N(CC)CC(=O)Nc2ccccc2OC)cc1	i	-39.3%	0.7	-0.5	31.0*	0.6
COc1ccc(/C=N/N2C(=O)CSC2=S)cc1	i	-34.7%	-5.5	-1.1	0.1	-5.0
NC1=NC(=O)CC(C(=O)NCc2ccccc2)S1 (configuration not stated)	i	-38.8%	7.1	3.1	-1.6	2.7
C#CCOc1ccccc1CNC1CCN(Cc2ccccc2)CC1	i	-16.4%	-22.1	-30.7*	-5.4	2.6
O=C(N=Nc1c(O)[nH]c2ccccc12)c1cc(-c2cccs2)[nH]n1	i	-50.0%	39.3	-39.5*	8.4	3.4
CCOC(=O)C1=CN(c2ccc(C)cc2)C=C(C(=O)OCC)C1c1cccc(OCC)c1	/	/	/	4.8	/	/
CC1(c2nnc(Cc3ccccc3)o2)CC(c2ccccc2[N+](=O)[O-])=NO1 (configuration not stated)	i	?	-13.1	4.4	0.0	-6.9
CCN(CC1CCCN(CCc2cccc(F)c2)C1)C(=O)c1ccoc1C (configuration not stated)	i	/	-50.8*	2.1	-5.4	-4.4
COC(=O)c1[nH]c2cccc(OC)c2c1NC(=O)CCN1CCSCC1	i	-17.9%	-20.5	-6.1	0.6	0.8
O=C1CC(c2ccc(F)c(F)c2)c2ncn(-c3ccccc3)c2N1 (configuration not stated)	/	/	/	16.5	/	/
O=Cc1c(Cl)nc2ccccn2c1=O	i	3.3%	-66.7*	1.5	-4.6	-1.0
O=[N+]([O-])c1c(NCCO)cc(N2CCCCCC2)c2nonc12	i	-3.8%	-1.8	-0.5	0.0	2.9
CCc1ccc(NC(=O)C(=O)NCCN2CCN(C(=O)c3ccco3)CC2)cc1	i	-45.4%	25.4	-8.8	72.5*	-1.4
CCOC(=O)C1=C(C(F)(F)F)NC2(O)c3ccccc3C(=O)C12O (configuration not stated)	/	/	/	-8.9	/	/
O=C(Nc1cccnc1)c1cc(-c2ccccc2O)on1	i	23.4%	-18.6	-4.7	-2.4	-3.6
Cc1ccc2c(=O)cc(C(=O)Nc3ccc(S(N)(=O)=O)cc3)oc2c1C	/	/	/	5.3	/	/
CCCCCCc1cc2cc(C(=O)Nc3ccccc3)c(=O)oc2cc1O	i	-8.0%	51.0	-7.8	50.7*	-3.5

Source: PubChem
